# Source: PubChem
# This is a sample that favours compounds with a hit; in the whole collection about 3.2% have one here.
# PGC1a acetyl inh: lowers PGC1a acetylation signal in U2OS cells | AlphaScreen anti-acetyl-lysine; with virally co-expressed GCN5 acetyltransferase | inhibition, % at 15.6 µM | 350,000 tested, 0.17% active | AID 651687;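 active = every replicate shows inhibition of at least 40%; inconclusive = mean inhibition at least 40% but some replicate below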
# DENV2 CPE rescue: protects cells from dengue virus 2 cytopathic effect; DENV2-infected cells, cytopathic effect rescue, plate reader; CPE inhibition, % at 9.99 µM; 350,000 tested, 1.7% active; in the data active = CPE inhibition above about 20%, passing the limit was not always enough; inconclusive = no clear call, values can overlap the other calls; tested in BHK-21 cells
# CaV13 FRET inh: Disruptors of the CACNA1D IQ motif to Ca2+-dependent inactivation inhibitor domain association, primary screening, Förster resonance energy transfer in intact living …; HEK cells, CFP/YFP FRET ICDI-IQ, plate reader, 10 min; percent FRET-ratio fall versus neutral wells; inhibition, % at 12.3 µM; 340,000 tested, 0.098% active; AID 743397;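 active = mean replicate inhibition of at least 30% and at least 1% of replicates passing that level; inconclusive = only one of the two criteria is met; inactive = neither criterion is met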
# GSIS activator: primary screen for activators of insulin secretion dependent on glucose, INS-1E cells, GLuc reporter luminescence | activation, % at 16.6 µM | AID 743287 | 370,000 tested, 0.61% active | INS-1E GLuc reporter insulin secretion, 2-3 h;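 active = lowest replicate activation of at least 40%, so every replicate reaches that level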
# ERAP1 HTS inh: inhibitors of human ERAP1 aminopeptidase; Q9NZ08; recombinant ERAP1, Leu-AMC fluorescence, 60 min; inhibition, % at 10.7 µM; 340,000 tested, 0.15% active;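 active = mean replicate inhibition of at least 30%, or all replicates individually reaching that 30% level; inactive = mean below 30% and not every replicate reaching it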
# Target sequence (Q9NZ08 whole entry, looked up): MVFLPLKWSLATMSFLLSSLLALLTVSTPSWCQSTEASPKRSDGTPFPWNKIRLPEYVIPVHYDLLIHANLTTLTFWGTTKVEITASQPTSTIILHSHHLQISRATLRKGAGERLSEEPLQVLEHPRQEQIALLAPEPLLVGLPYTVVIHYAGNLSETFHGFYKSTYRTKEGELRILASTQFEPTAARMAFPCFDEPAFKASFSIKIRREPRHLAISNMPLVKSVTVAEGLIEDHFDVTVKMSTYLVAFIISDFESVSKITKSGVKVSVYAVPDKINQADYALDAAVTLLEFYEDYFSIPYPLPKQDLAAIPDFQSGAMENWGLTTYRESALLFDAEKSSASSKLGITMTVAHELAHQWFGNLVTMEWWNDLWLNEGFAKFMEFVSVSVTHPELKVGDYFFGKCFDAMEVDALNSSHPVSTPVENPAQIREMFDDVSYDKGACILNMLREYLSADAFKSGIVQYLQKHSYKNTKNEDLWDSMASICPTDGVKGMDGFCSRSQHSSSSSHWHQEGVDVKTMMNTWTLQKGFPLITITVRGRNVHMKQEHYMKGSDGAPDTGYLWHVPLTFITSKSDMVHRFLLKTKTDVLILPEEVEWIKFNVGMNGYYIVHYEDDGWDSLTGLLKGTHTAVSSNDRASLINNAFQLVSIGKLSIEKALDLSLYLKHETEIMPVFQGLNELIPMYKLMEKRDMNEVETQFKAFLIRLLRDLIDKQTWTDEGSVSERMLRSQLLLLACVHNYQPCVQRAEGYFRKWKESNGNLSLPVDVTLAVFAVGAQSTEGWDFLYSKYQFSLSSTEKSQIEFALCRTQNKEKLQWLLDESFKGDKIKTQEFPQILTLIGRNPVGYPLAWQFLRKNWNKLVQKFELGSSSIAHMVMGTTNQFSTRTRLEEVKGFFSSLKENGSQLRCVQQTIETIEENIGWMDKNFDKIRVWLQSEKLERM
# Ecoli rRNA inh: inhibitors of bacterial rRNA selective over humanized ribosomes. E. coli WT GFP vs humanized-ribosome RFP mutants, fluorescence, 24 h; hits give low values; DMSO median 0, no signal -100. GFP signal change (wild-type ribosome), % (concentration not given with the values). 350,000 tested, 1.6% active. AID 720706;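 active = significant combined selectivity score with lowered wild-type GFP, culture density cut under 30%, mutant RFP and density less affected; inactive = any of these conditions unmet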
# AID977621: growth inhibition of wild-type GFP E. coli, dose response, H69 mutant RFP, cherry-pick | 1,900 tested, under 10 active | E. coli wild-type GFP strain growth, fluorescence, 24 h | AID 977621 | activity change, negative = inhibition at 50 µM | shares compounds with Ecoli rRNA inh;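 active = Wild-type ribosome reporter drop at least double the humanized mutant ribosome reporter drop, growth loss under a set limit; inconclusive = no clear call, values can overlap the other calls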;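 also: wild-type GFP and H69 mutant RFP strains grown together 50/50 in each well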
# AID977628: growth of wild-type and h24-humanized E. coli strains – h24 mutant RFP vs wild-type GFP, cherry-pick, dose response; activity change, negative = inhibition at 50 µM; E. coli WT GFP strain growth, fluorescence, 24 h; 1,900 tested, under 10 active; shares compounds with Ecoli rRNA inh;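 active = compound lowering the normal-ribosome reporter at least twice as much as the humanized-ribosome reporter, growth loss under a set limit; inconclusive = no clear call, values can overlap the other calls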;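 also: wild-type GFP and h24 humanized RFP strains co-cultured 1 to 1 per well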
# Numbers stand for hits; – = inactive; ? = inconclusive; · = no result shown; ! = repeats disagree.
SMILES,PGC1a acetyl inh,DENV2 CPE rescue,CaV13 FRET inh,GSIS activator,ERAP1 HTS inh,Ecoli rRNA inh,AID977621,AID977628
CCc1ccc(C(=O)Nc2cccnc2Oc2ccc(Cl)cc2)cc1,87,–,–,–,–,-21,–,·
N#Cc1ccc(-c2nc3ccc(Br)cn3c2Cc2ccsc2)cc1,–,–,–,–,–,–,·,·
Cc1noc(C)c1NC(=O)Nc1cccc2c1O[C@@H](CN(C)Cc1ccc(-c3ccccc3)cc1)[C@H](C)CN([C@@H](C)CO)C2=O,–,–,·,–,–,–,·,·
Cc1cc(Cl)ccc1OC(C)C(=O)OCC(=O)c1ccc[nH]1 (stereo unspecified),·,–,–,–,–,–,·,·
COCC(=O)N(C)C[C@H]1Oc2cc(-c3ccc(OC)cc3)ccc2S(=O)(=O)N([C@H](C)CO)C[C@@H]1C,–,–,·,–,–,–,·,·
CCN1[C@@H]2c3ccc(-c4ccccc4)c(=O)n3C[C@H]1[C@H](CO)[C@H]2C(=O)Nc1ccccc1,·,–,·,–,–,–,·,·
O=C(COc1ccc(Br)cc1)NCc1ccccn1,–,·,–,–,–,–,·,·
O=C(CN1CCCCC1)n1c2ccccc2c2ccccc21,–,–,–,–,–,-24,–,–
O=C1NC(CCc2ccccc2)C(=O)N1Cc1cccc2ccccc12 (stereo unspecified),·,–,–,–,–,-21,–,·
Cc1noc(C)c1S(=O)(=O)N(C)C[C@H]1OCCCC[C@@H](C)Oc2ccc(NC(=O)Nc3ccc(C(F)(F)F)cc3)cc2C(=O)N([C@@H](C)CO)C[C@@H]1C,–,–,·,–,–,–,·,·
CCCCOc1ccc(-c2nnn(CCC(=O)N3CCOCC3)n2)cc1,–,–,–,–,–,-22,–,–
Clc1ccc(-c2cn3nc4c(nc3n2)CCCC4)cc1,–,·,–,·,·,·,·,·
CCN(C(=O)COC(=O)c1cn(-c2ccccc2)nc1-c1ccccc1)C1CCS(=O)(=O)C1 (stereo unspecified),–,–,–,–,–,-39,–,–
O=C1C=C(Nc2ccccc2)c2ccccc2C1=O,–,–,–,–,–,–,·,·
C[C@H]1CCCCO[C@H](CN(C)C(=O)c2ccncc2)[C@@H](C)CN([C@@H](C)CO)C(=O)c2cc(NS(=O)(=O)c3ccc(Cl)cc3)ccc2O1,–,–,·,–,–,–,·,·
COCCn1c(SCc2nc3ccccc3s2)nc2ccccc21,–,–,–,–,–,-19.4,–,·
CC(=O)Nc1ccc(S(=O)(=O)Nc2ccc(C)c([N+](=O)[O-])c2)cc1,·,–,–,–,–,-26,·,?
O=C(c1cnc(Cc2c[nH]c3ccccc23)c(I)c1)N1CCCCC1,·,–,–,–,·,-24,–,·
COc1ccc(NC(=O)Nc2cccc3c2O[C@@H](CN(C)S(=O)(=O)c2ccc(Cl)cc2)[C@H](C)CN([C@H](C)CO)C3=O)cc1,–,–,·,–,–,–,·,?
CCCC(=O)Nc1cccc(C(=O)Nc2ccccc2OCC)c1,·,–,–,–,–,-27,–,–
CCCN1CCN(C(=O)c2ccc(Sc3ccc(C)cc3)c(NC(C)=O)c2)CC1,–,–,–,–,–,-13,–,–
COc1cccc(NC(=O)COC(=O)Cc2ccc(Br)cc2)c1,·,–,–,–,–,-15,?,–
COc1ccc(NC(=O)Nc2cccc3c2O[C@H](CN(C)S(=O)(=O)c2ccc(Cl)cc2)[C@@H](C)CN([C@H](C)CO)C3=O)cc1,–,–,·,–,–,–,·,?
CCn1ccnc1CN1CCCC(C(=O)c2ccc3cc(OC)ccc3c2)C1 (stereo unspecified),–,–,–,–,–,-33,–,–
CC(=O)Nc1cccc(NC(=O)CCN2C(=O)c3ccccc3S2(=O)=O)c1,·,–,–,–,–,-14,?,–
SMILES,PGC1a acetyl inh,DENV2 CPE rescue,CaV13 FRET inh,GSIS activator,ERAP1 HTS inh,Ecoli rRNA inh,AID977621,AID977628
CC1=CC(C)(C)N(C(=O)CSc2nnc(C)s2)c2ccc(C)cc21,–,–,–,–,–,-17,–,?
COc1ccc2c(c1)c(C(C)=O)c(C)n2CCc1ccc(OC)c(OC)c1,–,–,–,–,–,-33,–,·
CCOc1ccc2nc(NC(=O)CSc3nc(SC)ns3)sc2c1,–,–,–,–,–,-24,–,·
COc1ccc(CC(=O)OCC(=O)Nc2cccc(Br)c2)cc1,–,–,–,–,–,–,·,·
CC(=O)Nc1ccc(Nc2nc(C)c([N+](=O)[O-])c(N(C)c3ccccc3)n2)cc1,·,–,–,–,–,-44,?,?
CN(C)C(CNC(=O)c1ccc([N+](=O)[O-])cc1Cl)c1ccco1 (stereo unspecified),·,–,–,–,–,–,·,·
C[C@@H]1CN([C@H](C)CO)C(=O)c2cc(NC(=O)C3CCCCC3)ccc2O[C@@H]1CN(C)Cc1ccc(C(=O)O)cc1,–,–,·,–,–,–,·,·
C[C@@H]1CN([C@H](C)CO)C(=O)c2cc(C#CC(C)(C)O)cnc2O[C@H]1CN(C)C(=O)CC1CC1,–,–,·,–,–,–,·,·
O=C(Cc1ccccc1)NNC(=S)Nc1ccccc1,–,–,–,–,–,–,·,·
C[C@@H]1CN([C@@H](C)CO)C(=O)Cc2cc(NS(=O)(=O)c3ccc(Cl)cc3)ccc2O[C@H]1CN(C)Cc1ccc(C(=O)O)cc1,–,–,·,–,–,–,·,·
Cc1ccccc1COc1ccc(-c2nn[nH]n2)cc1,·,–,–,–,–,-25,?,·
COc1ccc2c(CC(=O)NCc3ccc4c(c3)OCO4)coc2c1,·,–,–,–,–,-25.4,–,?
Cc1ccc(S(=O)(=O)N2CCCN(S(=O)(=O)c3ccccc3Br)CC2)cc1,–,–,–,–,·,-17.1,–,?
COc1ccc(NC(=O)N2[C@@H]3CNC[C@H]2C3c2ccc(-c3ccccc3)cc2)cc1 (stereo partly specified),–,?,·,–,–,–,·,·
COCCNC(=O)C[C@@H]1CC[C@@H]2[C@H](COC[C@H](O)CN2S(=O)(=O)c2ccccc2C)O1,–,–,·,–,–,–,·,·
COCCCn1c(C)cc(C(=O)COC(=O)CCc2nc3ccccc3c(=O)[nH]2)c1C,·,–,–,–,–,-27,–,·
COc1ccc(CN2CCC3CC2c2cc(Cl)ccc23)cc1 (stereo unspecified),–,–,–,–,–,-21,?,?
CCOC(=O)Cn1c(=O)oc2cc(S(=O)(=O)NC3CCCCC3)ccc21,–,·,·,·,·,·,·,·
CCC(C)N(C(=O)CSc1nnc(-c2ccco2)n1C)C1CCS(=O)(=O)C1 (stereo unspecified),·,–,–,–,–,–,·,·
Cc1ccc(C(=O)Nc2ccc(C)c(S(=O)(=O)Nc3ccccc3Cl)c2)s1,·,–,–,–,–,-32,–,?
